Bioassay records as filed in PubChem.
PAX8 reporter: inhibitors of PAX8-driven TPO luciferase reporter, primary screen, RMG-I cells, single concentration | SteadyGlo, 24 h | inhibition, % at 12.6 µM | 1.2% of 360,000 active | AID 652154, 2013;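 active = mean replicate inhibition at least 60% with every replicate also reaching 60%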;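 also: luciferase light reporting Pax8 driven TPO promoter activity; plate controls were median of neutral control wells for no effect and mitoxantrone controls for full effect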
Mdm2 MdmX PPI: inhibitors of human Mdm2-MdmX association, primary screen, cell-based, luminescence, split luciferase, SaOS-2, uHTS. Protein Mdm4 (Homo sapiens) + E3 ubiquitin-protein ligase Mdm2 (Homo sapiens), …. SaOS-2 split-luciferase Mdm2/MdmX complementation. inhibition, % at 8 µM. 3% of 330,000 active;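 active = inhibition of at least 50% at 8 µM in the primary screen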
Target sequence (O15151 whole entry, looked up): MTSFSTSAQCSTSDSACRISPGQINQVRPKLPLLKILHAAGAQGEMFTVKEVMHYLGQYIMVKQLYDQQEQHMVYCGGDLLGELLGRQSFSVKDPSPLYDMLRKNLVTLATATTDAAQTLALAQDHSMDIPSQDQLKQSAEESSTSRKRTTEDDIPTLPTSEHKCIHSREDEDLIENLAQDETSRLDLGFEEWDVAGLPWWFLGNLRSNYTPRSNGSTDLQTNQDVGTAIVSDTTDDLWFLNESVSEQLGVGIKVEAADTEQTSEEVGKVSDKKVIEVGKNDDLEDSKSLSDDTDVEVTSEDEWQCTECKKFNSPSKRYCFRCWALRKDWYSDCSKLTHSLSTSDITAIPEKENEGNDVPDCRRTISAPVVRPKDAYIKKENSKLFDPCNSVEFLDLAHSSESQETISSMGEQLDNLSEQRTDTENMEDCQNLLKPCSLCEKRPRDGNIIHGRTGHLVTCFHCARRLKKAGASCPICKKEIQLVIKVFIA
Target sequence (Q00987 whole entry, looked up): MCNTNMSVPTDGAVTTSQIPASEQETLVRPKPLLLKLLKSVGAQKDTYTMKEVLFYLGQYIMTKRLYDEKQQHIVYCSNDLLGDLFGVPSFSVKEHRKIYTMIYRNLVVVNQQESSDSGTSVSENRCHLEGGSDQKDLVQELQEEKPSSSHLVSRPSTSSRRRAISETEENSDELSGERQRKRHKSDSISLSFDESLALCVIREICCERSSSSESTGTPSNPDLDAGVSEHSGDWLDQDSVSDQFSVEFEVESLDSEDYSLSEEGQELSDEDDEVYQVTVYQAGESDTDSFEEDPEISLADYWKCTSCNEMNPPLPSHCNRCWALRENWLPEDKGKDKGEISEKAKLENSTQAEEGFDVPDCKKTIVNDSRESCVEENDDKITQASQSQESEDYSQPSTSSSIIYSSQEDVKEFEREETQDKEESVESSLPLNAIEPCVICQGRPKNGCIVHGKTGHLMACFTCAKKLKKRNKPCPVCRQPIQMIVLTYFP
CSC inhib: cancer stem cell viability inhibitors, primary screen, luminescence; cancer stem cell-like cells viability; inhibition, % at 7.5 µM; 1.1% of 300,000 active; AID 2717, 2010; in the data active = inhibition above about 75%; tested in HMLE shEcad cells
Gli-Sufu antag: Gli-Sufu pathway antagonists, primary screen, luciferase luminescence, Sufu-KO-LIGHT cells, uHTS | 0.74% of 340,000 active | Sufu-KO-LIGHT fibroblasts, Gli luciferase reporter luminescence | inhibition, % at 5 µM;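 active = inhibition above about 55%, limit read from the data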;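 also: 0% = DMSO-treated cells and 100% = wells with medium but no cells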
Beta cell apopt: inhibitors of cytokine-induced beta cell apoptosis, primary screen, luminescence; INS-1E cytokine-induced death, ATP luminescence, 48 h; percent of positive-control rescue, neutral wells zero; protection from apoptosis, % (no concentration beside the values); 0.8% of 300,000 active; AID 435005, 2010;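 active = Every replicate reaches about 75%, or at least half do and their mean reaches it too, limit read from the data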;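 also: 0% = cytokine-treated negative control wells and 100% = positive control rescue; higher means more ATP so stronger rescue from cytokine killing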
Shn3 inh set2: reduction of Shn3 3'UTR firefly luciferase signal, primary screen, Schnurri-3 inhibitor project, cell-based, Clone20 osteoblasts, set 2. Clone20 osteoblast Shn3 3'UTR firefly luciferase, 24 h. 0.52% of 360,000 active. AID 588674, 2011. inhibition, % at 12.5 µM;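 active = mean inhibition of at least 75% with every replicate also reaching 75%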;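 also: 0% = median of neutral control wells and 100% = pilot-screen positive control compound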
Starred values were filed as active, the others as inactive; . = not tested or not shown. Rows were chosen to be rich in hits. Some 4% of all compounds tested hit in one or more screens of this group.

SMILES	PAX8 reporter	Mdm2 MdmX PPI	CSC inhib	Gli-Sufu antag	Beta cell apopt	Shn3 inh set2
Cc1ccc(S(=O)(=O)Nc2ccc3c(c2)C(=O)N([C@@H](C)CO)C[C@@H](C)[C@H](CN(C)Cc2ccc(C(F)(F)F)cc2)OCCCC[C@@H](C)O3)cc1	107.6*	.	.	.	.	.
CCOC(=O)c1cccc(NC(=O)C2CCCN2S(=O)(=O)c2cccc3cccnc23)c1 (stereo not drawn)	14.2	29.7	-14.6	0.4	-5.0	18.0
O=C(C[C@H]1C[C@@H]2c3cc(NS(=O)(=O)c4ccc(F)cc4)ccc3O[C@@H]2[C@H](CO)O1)NCc1ccc(Oc2ccccc2)cc1	33.8	.	.	.	.	.
O=NN(CCc1ccncc1)c1ccc(OCc2ccccc2)cc1	-4.8	17.4	17.6	48.4	99.2*	83.1
O=C(CCS(=O)(=O)c1ccc(Br)s1)NCc1ccc2c(c1)OCO2	.	11.8	14.4	-0.2	-7.7	11.8
Cc1ccc(NC(=O)c2c(C(F)(F)F)nn(C)c2SCc2cccc(C(F)(F)F)c2)cc1C	-43.6	-4.0	36.1	46.1	87.7*	80.0
Cc1cc(OCc2cc(C(=O)N3CCC(Oc4cccnc4)CC3)no2)cc(C)c1Cl	14.8	3.1	77.0*	20.7	.	68.3
COc1ccc(CN(C)C[C@@H]2OCCCC[C@@H](C)Oc3ccc(NC(=O)Nc4ccc(C(F)(F)F)cc4)cc3C(=O)N([C@@H](C)CO)C[C@@H]2C)cc1	86.2*	.	.	.	.	.
CCOC(=O)c1cnc(-n2nc(C)cc2C)nc1NNc1cc(-c2ccccc2)nc(C)n1	.	45.1	.	.	.	.
COc1ccc2c3c([nH]c2c1)[C@H](CO)N(S(C)(=O)=O)CC31CCN(CC2CC2)CC1	-14.8	.	.	.	.	.
CC(C)CN(C[C@@H]1[C@@H](c2ccccc2)[C@H](CO)N1C(=O)C1CCC1)C(=O)C1CC1	0.4	.	.	.	.	.
COc1ccccc1NC(=O)N1CCN(c2ccnc3cc(Cl)ccc23)CC1	0.3	22.1	-14.4	27.2	-14.1	14.8
Cc1nn(Cc2ccc(C(=O)Nc3nccs3)cc2)c(C)c1Cl	.	-9.3	83.2*	6.8	0.3	-3.1
COc1ccc(NC(=O)Nc2ccc3c(c2)[C@@H]2C[C@@H](CC(=O)N4CCN(C)CC4)O[C@H](CO)[C@@H]2O3)cc1	-9.7	.	.	.	.	.
Clc1ccc(C2=Nn3c(Cn4nnc5ccccc54)nnc3SC2)cc1	-6.8	17.8	-5.2	-0.6	-5.9	6.8
CC(=O)Oc1c(Cl)cc(N(C(C)=O)S(=O)(=O)c2ccccc2)c2ccccc12	19.5	22.9	12.2	6.0	94.7*	10.6
C[C@@H]1CN([C@H](C)CO)C(=O)c2cc(-c3cccc(C#N)c3)cnc2O[C@@H]1CN(C)C(=O)c1cnccn1	-21.4	.	.	.	.	.
CC(Nc1ncnc2sccc12)c1ccccc1 (stereo not drawn)	25.0	25.9	9.9	70.5*	.	86.6*
CCCCCC(=O)N/N=C(\C)c1ccc(N2CCCCC2)cc1	126.1*	3.3	4.8	-6.4	-1.5	-30.0
Cc1noc(C)c1NC(=O)N[C@H]1CC[C@@H](CC(=O)N2CCCCC2)O[C@@H]1CO	-11.6	.	.	.	.	.
CCOC(=O)c1cnc(-n2nc(C)cc2C)nc1NNc1ncc(-c2ccccc2)cn1	.	48.4	36.7	-16.4	96.4*	.
C[C@@H]1CN([C@@H](C)CO)C(=O)c2cc(NC(=O)Cc3ccccc3)ccc2O[C@@H](C)CCCCO[C@@H]1CN(C)S(=O)(=O)c1cn(C)cn1	6.2	.	.	.	.	.
Cc1oc(=O)c(NC(=O)c2ccc(Cl)cc2)cc1C(=O)c1ccccc1	-1.0	0.6	-7.4	-7.8	-10.1	94.4*
Cc1cc(C)c(OCCCCN2CCNCC2)c(C)c1	17.3	-24.9	82.1*	10.2	0.7	-7.3
COc1ccc(S(=O)(=O)N2CC[C@@H]3[C@@H](CO)N(C)c4ccc(-c5ccc(F)cc5)cc4[C@@H]32)cc1	65.9*	.	.	.	.	.
SMILES	PAX8 reporter	Mdm2 MdmX PPI	CSC inhib	Gli-Sufu antag	Beta cell apopt	Shn3 inh set2
CNC[C@H]1Oc2ccc(NC(=O)Nc3ccc(F)cc3)cc2CC(=O)N([C@@H](C)CO)C[C@@H]1C	-9.6	.	.	.	.	.
COc1ccc(-c2nnc(SCC(=O)c3ccc(C)o3)o2)cc1	.	.	.	-12.1	.	-18.6
CCOc1cccc(NCc2cc3c(C(C)(C)C)nn(-c4ccccc4)c3[nH]c2=O)c1	.	30.1	-3.3	-0.8	-5.7	8.0
COc1ccc(S(=O)(=O)N2CCCCN3[C@H](CO)[C@H](c4ccc(C5=CCCCC5)cc4)[C@H]3C2)cc1	64.6*	.	.	.	.	.
Cc1ccc(S(=O)(=O)Nc2ccc3c(c2)C(=O)N([C@H](C)CO)C[C@@H](C)[C@@H](CN(C)Cc2ccc(Cl)c(Cl)c2)OCCCC[C@H](C)O3)cc1	54.5	.	.	.	.	.
COc1ccc(CN(C)C[C@@H]2Oc3ccc(NC(=O)C4CCCCC4)cc3C(=O)N([C@@H](C)CO)C[C@@H]2C)cc1	-19.7	.	.	.	.	.
CC(=O)Nc1ccc(NC(=O)Nc2ccc3c(c2)N(C)C(=O)CS3)cc1	-27.9	39.6	-15.6	1.7	-3.4	-1.6
COc1ccccc1/C=N/Nc1cc(C)nc2ccc(C)cc12	-28.8	-38.4	56.8	-16.2	-1.3	-94.8
O=c1oc2ccccc2c2c1C(c1ccc(Cl)cc1)Nc1ccc3ccccc3c1-2 (stereo not drawn)	.	46.2	14.1	10.6	0.4	7.0
CC(=O)CSc1ccc(-c2nc3ccccc3[nH]2)cn1	-9.2	-93.0	43.2	-102.5	79.1*	-65.3
COc1ccc(C(=O)CCN2CCN(c3ccccc3OC)CC2)cc1	83.2*	-31.4	16.1	-1.2	-0.6	26.8
COc1ccc(Br)cc1S(=O)(=O)NNC(=O)c1c(C)nc2ccccn12	11.0	-10.3	1.3	1.7	0.7	11.8
O=C(c1ccncc1)N1CC(=O)N2[C@@H](CO)[C@H](c3ccc(-c4ccccc4F)cc3)[C@@H]2C1	1.0	.	.	.	.	.
